Source: PubChem BioAssay (National Center for Advancing Translational Sciences (NCATS))
TSHR antagonist = blocks TSH signaling through the human TSH receptor. P16473. TSHR-expressing cells, TSH-stimulated cAMP HTRF, 2 h; active compounds read low. activity change, negative = inhibition, % at 11.5 µM. 0.2% of 330,000 active. AID 504810;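 active = activity change below a set negative limit, meaning inhibition stronger than a set level, cut at about -70% in these data; inconclusive = activity change between two set negative limits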; also: % is scaled to controls: 0 for no effect and ±100 for the full control effect
Target sequence (P16473 whole entry, looked up): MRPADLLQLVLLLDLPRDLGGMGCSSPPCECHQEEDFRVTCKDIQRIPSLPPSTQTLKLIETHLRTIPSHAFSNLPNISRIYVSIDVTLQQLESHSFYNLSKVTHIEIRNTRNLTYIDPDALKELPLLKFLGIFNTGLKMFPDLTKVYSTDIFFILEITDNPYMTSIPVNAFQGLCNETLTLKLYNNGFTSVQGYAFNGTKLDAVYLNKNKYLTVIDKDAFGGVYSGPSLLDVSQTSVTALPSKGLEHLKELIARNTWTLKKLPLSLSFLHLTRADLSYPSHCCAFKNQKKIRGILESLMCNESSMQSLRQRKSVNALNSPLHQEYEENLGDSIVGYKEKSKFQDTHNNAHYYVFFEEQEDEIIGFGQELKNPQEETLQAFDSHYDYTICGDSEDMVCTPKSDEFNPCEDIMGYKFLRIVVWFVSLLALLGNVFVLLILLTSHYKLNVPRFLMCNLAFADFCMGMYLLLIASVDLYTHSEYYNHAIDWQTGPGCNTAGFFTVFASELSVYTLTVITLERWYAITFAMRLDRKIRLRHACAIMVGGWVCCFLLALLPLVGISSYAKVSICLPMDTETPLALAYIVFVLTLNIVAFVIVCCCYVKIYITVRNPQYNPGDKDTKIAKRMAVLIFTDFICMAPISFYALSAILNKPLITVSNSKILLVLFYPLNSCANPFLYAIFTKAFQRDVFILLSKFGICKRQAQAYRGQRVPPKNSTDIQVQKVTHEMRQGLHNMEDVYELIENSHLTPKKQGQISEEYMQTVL
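Cell-based HTRF cAMP assay; TSHR cells + compound, TSH EC80 (4nM final), 2 h, 37 deg C. Lysis with anti-cAMP cryptate and cAMP-d2, 30 min RT, read 665/620 nm.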
CCT modulator = cytosolic chaperonin activity modulation | purified chaperonin ATPase assay, HTRF ADP detection, 30 min | 0.3% of 360,000 active | activity change, % (concentration not given with the values), hits read low | AID 651819; in the data active = activity change below about -30%; also: % is scaled to controls: 0 for no effect and ±100 for the full control effect
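We incubate TRiC, 40 or 20 nM final, with library compounds at 76 uM and 10 uM ATP for 30 min at 37 °C. ADP formed is detected with Transcreener HTRF reagents after 30 min at room temperature.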
uPA surface inh = inhibitors of cell surface uPA generation | cell surface uPA generation assay, qHTS | Potency, µM (top dose mostly 38.3 µM), without a hit: top-dose activity change, negative = inhibition, most hits filed as inhibitors | 0.31% of 330,000 active | AID 540303; active = well fitted inhibition curve with a large enough effect; inconclusive = small, poorly fitted or top-dose-only effect; inactive = no such curve, though single readings can be large or run the other way; tested in mouse RAW 264.7 cells; also: potency is read from the fitted curve at half-maximal effect; % is scaled to controls: 0 for no effect and ±100 for the full control effect; nearly all actives have a fitted effect of over 55% in size
gsp ag = gsp mutant agonism. AID 624287. gsp mutant cells, cAMP HTRF, 30 min. Potency, µM (titrated, usually from 76.9 µM), without a hit: at the highest dose activation (cAMP increase), usual class: activators. 0.13% of 340,000 active; active = well fitted activation curve with a large enough effect; inconclusive = small, poorly fitted or top-dose-only effect, or another doubt; inactive = no such curve, though single readings can be large or run the other way; cell line not stated here;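 also: phosphodiesterase inhibitor Ro 20-1724 added with compounds to block cAMP breakdown; potency is read from the fitted curve at half-maximal effect; nearly all actives have a fitted effect of over 60% in size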
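Cells in DMEM/10% FBS with G418 were pretreated with compounds in DMSO plus […] (300 uM stock) for 30 min at 37C. cAMP was measured by HTRF (cAMP-d2 plus anti-cAMP antibody-K) after 30 min at room temperature.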
gsp antagonist = antagonists of gsp mutant (McCune-Albright syndrome). gsp-mutant cells, cAMP HTRF, 30 min. Potency, µM (series often up to 76.9 µM), for the others: at the highest dose activity change, negative = inhibition, actives largely listed as inhibitors. 0.4% of 340,000 active. AID 624288; calls by dose curve; cell line not stated here;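 also: intracellular cAMP measured with PDE inhibitor Ro 20-1724 present during compound exposure; potency is read from the fitted curve at half-maximal effect; % is scaled to controls: 0 for no effect and ±100 for the full control effect; nearly all actives have a fitted effect of over 65% in size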
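HTRF cAMP measurement after 30 min RT detection following 30 min, 37C compound treatment alongside […] (added as 300 uM solution) in G418-selected cells seeded at 2000/well and grown 16–24 h.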
MmCpn inh = M. maripaludis TRiC chaperonin inhibition | purified Mm-Cpn ATPase, ADP Transcreener TR-FRET | 0.031% of 330,000 active | Potency, µM (doses to about 76.9 µM), inactives show at the highest dose activity, negative = inhibition, hits mostly inhibitors; active = well fitted inhibition curve with a large enough effect; inconclusive = small, poorly fitted or top-dose-only effect; also: potency is read from the fitted curve at half-maximal effect; % is scaled to controls: 0 for no effect and ±100 for the full control effect; nearly all actives have a fitted effect of over 80% in size
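Eu-cryptate anti-ADP/ADP-d2 competition gives a ratio inversely related to ADP. Enzyme at 25 nM was pre-exposed to compound for 10 min, then given 10 uM ATP for 30 min, 37°C throughout.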
Active calls of the source: *; ? = inconclusive; . = no result shown; [ ] = another dose, or the depositor's remark. In the library only some 1.2% were active in any assay of this set; here they are far more common.

SMILES | TSHR antagonist | CCT modulator | uPA surface inh | gsp ag | gsp antagonist | MmCpn inh
O=c1c2ccsc2ncn1Cc1ccccc1F | 2 | -3 | -7% | -11% | -4% | 1%
CCOc1cccc(C2/C(=C(\O)c3ccc4c(c3)OCCO4)C(=O)C(=O)N2Cc2ccncc2)c1 (centres undefined) | -12 | 2 | 1% | ? | 19% | -1%
CC1=CC(c2ccccc2)n2nc(NS(=O)(=O)c3ccc(C)cc3)nc2N1 (centres undefined) | 1 | -1 | -19% | -12% | -4% | -18%
O[C@@H]1[C@@H](O)C=C2CCN3Cc4cc5c(cc4[C@H]1C23)OCO5 (some centres undefined) | 16 | -4 | 1µM* | . | 0% | -1%
O=C(Nc1nc(-c2ccc(S(=O)(=O)N3CCCCCC3)cc2)cs1)c1ccccc1 | ? | 3 | 2% | -5% | -2% | 35µM*
CC(NC(=O)c1cc(COc2ccc3ncccc3c2)on1)c1ccc(F)cc1 (centres undefined) | -27 | 0 | ? | -6% | 28µM* | 2%
CC(=O)c1ccc(OCC(O)Cn2nnc3ccccc32)cc1 (centres undefined) | -1 | -1 | 5% | -2% | -23% | -3%
Cc1nc(SC2CCOC2=O)c2c(C)c(C)sc2n1 (centres undefined) | 6 | 2 | 1% | 20µM* | 1% | ?
CCCn1c(N/N=C(C)\C=C\c2ccccc2)nc2c1c(=O)[nH]c(=O)n2C | 1 | . | . | . | . | -1%
COC(=O)CCc1nc2ccccc2[nH]c1=O | -10 | 0 | . | -47% | 11% | -2%
COCCCNC(=O)Cc1c(C)c2c(cc(C)c3c(C(C)(C)C)coc32)oc1=O | -2 | -2 | 0.28µM* | 1% | -20% | -1%
O=C(Cc1ccccc1)NN1C(=O)/C(=C/c2ccc(C(=O)O)cc2)SC1=S | -4 | -35* | 0% | 8% | -10% | 3%
Cc1cc(C)n(Cc2ccc(C(=O)NCc3ccco3)o2)n1 | 5 | -2 | 0% | -27% | -1% | 1%
CN1CCN(C(=O)/C(=C/c2cn(S(=O)(=O)N(C)C)c3ccccc23)NC(=O)c2ccccc2)CC1 | 4 | -39* | -13% | 2% | -6% | 2%
Cc1sc2ncnc(N3CCC(C(=O)NCC(=O)Nc4ccc(F)c(F)c4)CC3)c2c1C | -13 | -2 | ? | -8% | 40µM* | -1%
O=[N+]([O-])c1cccc(CSc2nc3ccccc3[nH]2)c1 | 2 | 2 | 0% | -69% | 5% | 3%
CCn1ccc(C(=O)Nc2ccccc2Cl)n1 | 11 | 0 | -15% | -30% | 50µM* | -6%
CCCCc1ccc(NC(=O)Nc2cnccn2)cc1 | -16 | 0 | ? | ? | 9% | 0%
O=C(CCCc1ccccc1)Nc1ccccn1 | -4 | -2 | -1% | -3% | 11% | 2%
C=CCn1c(SCC(=O)N2CCOCC2)nnc1C(C)NC(=O)c1ccccc1 (centres undefined) | 24 | -47* | -2% | -40%[15.4 µM] | 18% | 2%
CCOc1ccc(-c2[nH]ncc2Oc2ccccc2OC)c(O)c1 | -4 | -1 | 9% | 1% | -9% | 0%
COc1cccc(/C=N/NC(=O)c2ccccc2NC(=O)c2ccco2)c1OC | -1 | 1 | -11% | 1% | 4% | 4%
CN(C)c1cc(-c2ccccc2)nc(N)n1 | -4 | 0 | 10µM* | -25% | 11% | 1%
COc1ccc(Cl)c(CNC[C@H]2O[C@@H](n3cnc(C(N)=O)n3)[C@H](O)[C@@H]2O)c1 | . | 0 | 1% | . | 10% | .
Cc1nc2c(sc3nc(N4CCOCC4)c4c(c32)CC(C)(C)OC4)c(-c2ccccc2)c1C(=O)O | -8 | -11 | 9% | 6.3µM* | 13% | -11%
